Experimental data reported in PubChem BioAssay.
Calls of active or inactive are those of the source.

Assays:
[1] = small molecules captured by biotinylated probe aFSTL3 – biochemical, small-molecule microarray, fluorescence 635/667, stem cell growth factor project, primary screen (AID 1064); settings: higher = more signal;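 further: measures binding of the biotinylated anti-FSTL3 antibody to printed compounds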
[2] = binders from COS7 lysate, DM2A8 probe, primary screen, torsin A project, cell lysate, small-molecule microarray, fluorescence 635/667 (AID 1065); settings: higher = more signal, COS7 lysate expressing mutant human TOR1A
[3] = small molecules captured by biotinylated probe aFGF2 – biochemical, small-molecule microarray, fluorescence 635/667, stem cell growth factor project, primary screen (AID 1067); settings: higher = more signal;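 further: measures binding of biotinylated aFGF2 protein to printed compounds on slides; z-score merges feature fluorescence and signal-to-noise across triplicate slides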
[4] = small molecules captured by biotinylated probe aFGF10 – biochemical, small-molecule microarray, fluorescence 635/667, stem cell growth factor project, primary screen (AID 1071); settings: higher = more signal;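 further: score merges 667 nm spot intensity and signal to noise from triplicate slides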
[5] = target: Neurogenic locus notch homolog protein 2 (Homo sapiens) (UniProt Q04721); experiment: small molecules binding Notch2 protein – biochemical, small-molecule microarray, 635 nm fluorescence, stem cell growth factors, primary screen (AID 1073); settings: higher = more signal
Neurogenic locus notch homolog protein 2 (Homo sapiens), sequence (Q04721 whole entry, looked up, canonical isoform): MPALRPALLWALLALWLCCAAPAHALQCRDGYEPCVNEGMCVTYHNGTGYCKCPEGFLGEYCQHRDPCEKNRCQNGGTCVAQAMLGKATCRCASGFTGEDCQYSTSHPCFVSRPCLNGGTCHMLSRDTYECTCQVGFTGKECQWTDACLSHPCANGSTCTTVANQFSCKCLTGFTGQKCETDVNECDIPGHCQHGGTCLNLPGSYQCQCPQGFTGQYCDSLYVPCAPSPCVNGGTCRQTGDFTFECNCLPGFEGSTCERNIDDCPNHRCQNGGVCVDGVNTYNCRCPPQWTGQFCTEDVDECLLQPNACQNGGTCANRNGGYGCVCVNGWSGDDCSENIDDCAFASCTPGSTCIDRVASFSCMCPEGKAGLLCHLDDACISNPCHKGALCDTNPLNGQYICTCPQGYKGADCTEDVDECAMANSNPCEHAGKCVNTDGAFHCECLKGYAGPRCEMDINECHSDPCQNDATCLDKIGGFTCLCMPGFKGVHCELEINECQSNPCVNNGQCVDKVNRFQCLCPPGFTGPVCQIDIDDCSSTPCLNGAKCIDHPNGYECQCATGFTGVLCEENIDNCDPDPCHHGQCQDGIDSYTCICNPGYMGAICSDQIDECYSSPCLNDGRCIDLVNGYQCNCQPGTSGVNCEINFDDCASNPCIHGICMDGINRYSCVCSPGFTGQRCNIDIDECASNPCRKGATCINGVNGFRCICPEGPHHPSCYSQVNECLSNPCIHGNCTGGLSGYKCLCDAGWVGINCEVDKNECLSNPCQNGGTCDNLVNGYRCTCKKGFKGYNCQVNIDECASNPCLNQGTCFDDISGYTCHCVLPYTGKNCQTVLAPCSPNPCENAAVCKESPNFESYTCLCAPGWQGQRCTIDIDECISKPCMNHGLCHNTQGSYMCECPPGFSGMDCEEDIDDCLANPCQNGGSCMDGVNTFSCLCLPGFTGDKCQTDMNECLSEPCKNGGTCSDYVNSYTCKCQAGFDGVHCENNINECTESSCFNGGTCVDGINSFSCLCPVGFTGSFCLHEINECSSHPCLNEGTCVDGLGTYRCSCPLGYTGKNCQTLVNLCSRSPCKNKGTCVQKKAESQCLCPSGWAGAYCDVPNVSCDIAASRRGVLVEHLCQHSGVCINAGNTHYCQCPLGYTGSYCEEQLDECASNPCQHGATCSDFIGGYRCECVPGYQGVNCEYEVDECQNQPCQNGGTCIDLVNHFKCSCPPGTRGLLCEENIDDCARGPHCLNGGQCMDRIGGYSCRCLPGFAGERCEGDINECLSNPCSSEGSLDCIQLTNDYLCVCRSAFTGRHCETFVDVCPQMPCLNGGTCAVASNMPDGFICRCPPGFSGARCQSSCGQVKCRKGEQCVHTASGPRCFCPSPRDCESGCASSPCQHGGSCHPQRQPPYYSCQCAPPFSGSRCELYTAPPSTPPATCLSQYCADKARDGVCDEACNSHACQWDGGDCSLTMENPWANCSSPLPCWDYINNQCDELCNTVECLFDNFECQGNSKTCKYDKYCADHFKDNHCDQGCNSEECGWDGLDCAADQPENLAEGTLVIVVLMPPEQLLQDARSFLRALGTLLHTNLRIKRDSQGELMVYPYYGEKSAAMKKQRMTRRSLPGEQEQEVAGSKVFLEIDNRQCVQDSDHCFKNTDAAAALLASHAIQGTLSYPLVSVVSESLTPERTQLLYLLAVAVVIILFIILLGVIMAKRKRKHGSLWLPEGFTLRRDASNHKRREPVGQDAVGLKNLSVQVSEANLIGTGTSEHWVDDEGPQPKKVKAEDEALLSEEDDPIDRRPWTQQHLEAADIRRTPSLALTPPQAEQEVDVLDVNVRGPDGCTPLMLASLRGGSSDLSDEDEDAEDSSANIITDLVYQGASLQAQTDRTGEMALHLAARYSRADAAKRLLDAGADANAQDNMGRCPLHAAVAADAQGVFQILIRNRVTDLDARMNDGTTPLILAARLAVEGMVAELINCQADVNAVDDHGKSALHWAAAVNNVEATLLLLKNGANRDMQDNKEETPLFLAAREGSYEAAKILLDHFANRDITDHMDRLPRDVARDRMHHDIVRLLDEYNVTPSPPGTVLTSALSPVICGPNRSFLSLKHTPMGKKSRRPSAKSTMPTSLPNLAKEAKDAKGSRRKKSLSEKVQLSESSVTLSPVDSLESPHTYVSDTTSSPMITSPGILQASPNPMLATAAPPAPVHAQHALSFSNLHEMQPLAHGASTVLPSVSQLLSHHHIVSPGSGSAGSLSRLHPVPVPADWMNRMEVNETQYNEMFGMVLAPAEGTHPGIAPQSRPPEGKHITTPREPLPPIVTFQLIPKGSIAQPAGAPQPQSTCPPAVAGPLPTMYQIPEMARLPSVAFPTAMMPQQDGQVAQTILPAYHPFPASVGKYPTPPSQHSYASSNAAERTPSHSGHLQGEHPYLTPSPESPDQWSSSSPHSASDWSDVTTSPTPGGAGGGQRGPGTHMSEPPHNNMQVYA

[6] = target: Pro-neuregulin-1, membrane-bound isoform (Homo sapiens) (UniProt Q02297); experiment: small molecules binding neuregulin-1 protein – biochemical, small-molecule microarray, fluorescence 635/667, psychiatric disease protein project, primary screen (AID 1075); settings: NRG1 binding, 635 nm fluorescence, higher = more signal;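 further: score combines 667 nm spot fluorescence with signal to noise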
Pro-neuregulin-1, membrane-bound isoform (Homo sapiens), sequence (Q02297 whole entry, looked up, the tested form may be a part, canonical isoform): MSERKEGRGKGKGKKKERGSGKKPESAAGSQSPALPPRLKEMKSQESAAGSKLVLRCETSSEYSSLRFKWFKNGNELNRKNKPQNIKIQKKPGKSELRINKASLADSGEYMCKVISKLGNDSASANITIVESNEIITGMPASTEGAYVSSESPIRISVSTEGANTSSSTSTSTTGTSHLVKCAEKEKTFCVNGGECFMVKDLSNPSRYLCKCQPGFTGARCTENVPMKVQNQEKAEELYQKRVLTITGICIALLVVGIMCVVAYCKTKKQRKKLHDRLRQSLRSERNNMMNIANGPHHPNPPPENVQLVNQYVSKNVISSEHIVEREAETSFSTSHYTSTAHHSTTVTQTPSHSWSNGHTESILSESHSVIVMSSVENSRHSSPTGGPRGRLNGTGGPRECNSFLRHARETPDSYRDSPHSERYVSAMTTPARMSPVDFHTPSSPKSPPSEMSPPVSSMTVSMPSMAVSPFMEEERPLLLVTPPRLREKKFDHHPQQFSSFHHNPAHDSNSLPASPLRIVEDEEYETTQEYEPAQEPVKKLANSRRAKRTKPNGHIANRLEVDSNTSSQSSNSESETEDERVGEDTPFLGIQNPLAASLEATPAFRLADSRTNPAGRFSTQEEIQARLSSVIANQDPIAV

[7] = tested on: Neuregulin-1 EGF-like domain; experiment: small molecules binding NRG1 EGF domain – biochemical, small-molecule microarray, 635 nm fluorescence, primary screen (AID 1081); settings: higher = more signal;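 further: binding of the protein to compounds printed on small-molecule microarray slides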
[8] = FRG1 expression reporter modulators in myotubes – cell-based, C2C12 myotubes, firefly/Renilla luciferase, luminescence, FRG1 inhibition for FSHD, primary screen (AID 1084); settings: FRG1 promoter luciferase, higher = more signal, called active from +8 up or from −8 down
[9] = small molecules captured by biotinylated probe aFST – biochemical, small-molecule microarray, fluorescence 635/667, stem cell growth factor project, primary screen (AID 1086); settings: higher = more signal;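 further: score merges 667 nm fluorescence with signal-to-noise of each printed compound spot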
[10] = binders of probe aHhip on microarray, primary screen, stem cell growth factor project, biochemical, small-molecule microarray, fluorescence 635/667 (AID 1087); settings: higher = more signal;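 further: score merges spot fluorescence at 667nm with spot signal to noise ratio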

| SMILES | composite z-score [1] | composite z-score [2] | composite z-score [3] | composite z-score [4] | composite z-score [5] | composite z-score [6] | composite z-score [7] | z-score [8] | composite z-score [9] | composite z-score [10] |
| --- | --- | --- | --- | --- | --- | --- | --- | --- | --- | --- |
| COc1ccc(CCNC(=O)[C@@H]2c3ccccc3C(=O)N(Cc3ccccc3)[C@H]2c2ccc(CO)cc2)cc1 | 0.262 | 1.24 | -0.0866 | -0.101 | -0.117 | -0.0744 | 1.2 | -2.26 (inactive) | 0.0887 | 3.74 |
| CN1C(=O)C2C=CC(C(O)C3CCCCC3)N(N(c3ccccc3)c3ccccc3)C2C1=O (stereo not given) | 1.61 | -0.277 | 0.182 | -0.122 | -0.112 | 1.12 | 0.659 | -0.158 (inactive) | 0.236 | -0.183 |
| CC(C)CN1C(=O)[C@@]2(Cc3ccccc31)c1ccccc1C(=O)N(Cc1ccccc1)[C@H]2c1ccc(CO)cc1 | 0.849 | -0.675 | -0.148 | -0.0466 | -0.713 | -0.544 | -0.152 | -0.314 (inactive) | -0.759 | -0.261 |
| C[C@]12C(=O)N(CCCO)[C@@H]3C(=O)N(c4ccc(Cl)cc4)CC=CC31O[C@@H]1/C=C\CCCOC(=O)C12 (stereo not given in full) | -0.157 | -0.549 | -0.0895 | -0.512 | -1.37 | -0.0724 | 1.13 | 1.43 (inactive) | -0.67 | -0.363 |
| NC(=O)[C@H]1[C@@H]2C(=O)O[C@@H](c3ccccc3)[C@@H](c3ccccc3)N2[C@@H](c2ccc(O)cc2)[C@]12C(=O)Nc1ccc(C#CC3(O)CCCCCC3)cc12 | 0.0918 | 0.417 | -0.0454 | 0.607 | 1.35 | 1.5 | 1.35 | -1.46 (inactive) | 0.617 | 0.233 |
| O=C1C2C=CC(C(O)c3ccccn3)N(Nc3ccccc3)C2C(=O)N1c1ccccc1 (stereo not given) | -0.205 | -1.39 | -0.105 | 0.356 | 0.177 | 1.65 | 1.03 | 1.29 (inactive) | 0.338 | -0.0003 |
| [N-]=[N+]=NCc1ccccc1C[C@]1(C(=O)NCCN2CCOCC2)COC(c2ccc(OCCCO)cc2)=N1 | 0.186 | 1.25 | -0.0647 | 0.121 | 0.973 | 1.02 | 1.2 | -2.23 (inactive) | 0.817 | -0.0645 |
| C[N+](C)(C)CCCCCCNC(=O)[C@@H]1C[C@@H]2C(=O)NCC(=O)N2[C@@H]1c1cccc(OCCO)c1 | -0.419 | 0.488 | -0.125 | -0.114 | 0.033 | 0.021 | 1.22 | 4.06 (inactive) | -0.0422 | -0.34 |
